Source: PubChem BioAssay (NCI)
The panel holds about 83,000 compounds, 20% with a hit somewhere; the sample as a whole holds those more often.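 Negative percent growth values reflect cell death: -40 means 40% of the cells present at the start died, and -100 means all died.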 Activity calls are given as the source filed them. Rule for the calls: active = growth percent below 10; inactive = the rest.

Key:
Assay in all cases: NCI-60 one-dose screen, 48 h (100 = growth as untreated, 0 = no growth, -100 = all killed)
Conditions in all cases: 10 µM unless noted
[1] = system: DU-145 prostate
[2] = system: K-562 leukemia
[3] = system: MALME-3M melanoma
[4] = system: MDA-MB-231 breast
[5] = system: RXF 393 renal
[6] = system: SF-268 CNS
[7] = system: SF-295 CNS
[8] = system: SF-539 CNS
[9] = system: UACC-257 melanoma
[10] = system: M14 melanoma
[11] = system: HCT-15 colon
[12] = system: HT29 colon
[13] = system: SNB-75 CNS
[14] = system: SNB-19 CNS
[15] = system: PC-3 prostate
[16] = system: SK-MEL-5 melanoma
[17] = system: UACC-62 melanoma
[18] = system: LOX IMVI melanoma
[19] = system: SK-MEL-28 melanoma
[20] = system: U251 CNS

Measured: growth

CN1CCN(Cn2nc(-c3cc(F)c(Cl)cc3Cl)n(/N=C/c3ccc(N(C)C)cc3)c2=S)CC1
inactive: [1] 87.3% | [2] 22.4% | [3] 63.4% | [4] 102% | [5] 82.7% | [6] 102% | [7] 48.4% | [8] 78.1% | [9] 93.8% | [10] 37.3% | [11] 100% | [12] 99.5% | [13] 78.7% | [14] 71.5% | [15] 76.2% | [16] 79.7% | [17] 79.4% | [18] 79.9% | [19] 82.1%

CCOC(=O)c1cnc2c(OC)ccc(OC)c2c1Cl
inactive: [1] 118% | [2] 116% | [3] 98.3% | [4] 128% | [5] 115% | [6] 98.9% | [7] 110% | [8] 104% | [9] 101% | [10] 106% | [11] 107% | [12] 117% | [13] 82.7% | [14] 114% | [15] 93.6% | [16] 107% | [17] 109% | [18] 91.1%

Cc1nssc1=S
inactive: [1] 113% | [2] 93.8% | [3] 102% | [4] 112% | [5] 113% | [6] 106% | [7] 99.7% | [8] 101% | [9] 102% | [10] 88.2% | [11] 104% | [12] 102% | [14] 96.5% | [20] 102% | [15] 88.2% | [16] 108% | [17] 104% | [18] 89.4%

CC12CCC3C(CCC4CC(O)CCC43C)C1C/C(=C/O)C(=O)O2 (stereo unspecified)
inactive: [1] 108% | [2] 102% | [3] 134% | [4] 106% | [5] 99.8% | [6] 101% | [7] 105% | [8] 113% | [9] 92.6% | [10] 105% | [11] 106% | [12] 102% | [13] 110% | [20] 104% | [16] 92.9% | [17] 100% | [18] 101% | [19] 112%

Nc1ncnc2c1c(-c1ccc(Oc3ccccc3)cc1)nn2C[C@H]1SSC[C@H]1O
inactive: [3] 13.9% | [6] 20.1% | [7] 20.7% | [8] 10% | [11] 26.6% | [20] 21.1% | [15] 50.7%
active: [1] -22.6% | [2] -16.9% | [4] 9.82% | [5] -4.66% | [9] 1.69% | [10] -66.7% | [12] -59.1% | [13] 3.26% | [16] -92.5% | [17] -48.8% | [18] -57.7% | [19] -16.3%

COc1ccccc1P(c1ccccc1OC)c1ccccc1OC
inactive: [1] 109% | [2] 107% | [3] 104% | [4] 101% | [5] 102% | [6] 109% | [7] 97.3% | [8] 101% | [9] 78.1% | [10] 101% | [11] 104% | [12] 92.2% | [13] 98% | [20] 95.7% | [15] 80% | [16] 88.6% | [17] 90% | [18] 85.4% | [19] 117%

NC(=NCCCOc1ccc(F)cc1)Nc1ccc(Cl)c(Cl)c1
inactive: [1] 80.2% | [2] 12.6% | [3] 98.1% | [4] 44% | [5] 68.6% | [6] 54.9% | [7] 76.6% | [8] 79.1% | [9] 77.2% | [10] 63.6% | [11] 75.6% | [12] 31.7% | [14] 77% | [20] 69.8% | [15] 63.9% | [16] 51.4% | [17] 78.6% | [18] 55.9% | [19] 94.3%

CC(=O)Cc1cccnc1
inactive: [1] 110% | [2] 86.7% | [3] 103% | [4] 99.9% | [5] 103% | [6] 104% | [7] 99.2% | [8] 102% | [9] 96.8% | [10] 101% | [11] 107% | [12] 106% | [13] 104% | [20] 98.6% | [15] 94.3% | [16] 101% | [17] 95.6% | [18] 99.9% | [19] 113%

O=C(NCCNc1nccc(-c2c(-c3cccc(O)c3)nc3sccn23)n1)Nc1cc(C(F)(F)F)cc(C(F)(F)F)c1
inactive: [1] 97.1% | [2] 72.7% | [3] 60.5% | [4] 41.4% | [5] 41.4% | [6] 69.4% | [7] 66.7% | [8] 96.5% | [9] 57% | [10] 21.4% | [11] 79.2% | [12] 63.1% | [14] 90.8% | [20] 77% | [15] 51.2% | [16] 59.7% | [17] 54.4% | [18] 60.6% | [19] 68.8%

Cc1ccc2c(c1)Nc1ccc(C)cc1C2(C)C
inactive: [1] 107% | [2] 97.4% | [3] 98.9% | [4] 114% | [5] 101% | [6] 105% | [7] 101% | [8] 95.7% | [9] 110% | [10] 98.2% | [11] 96% | [12] 79% | [14] 115% | [20] 100% | [15] 90.6% | [16] 97.9% | [17] 100% | [18] 101% | [19] 105%

Cc1cc(O[C@@H]2O[C@@H](C)[C@H](O)[C@@H](O)[C@H]2O)c2c3c(c(O[C@@H]4O[C@@H](C)[C@H](O)[C@@H](O)[C@H]4O)cc2c1)C(=O)c1c(O)cccc1C3=O
inactive: [1] 98% | [2] 79.6% | [3] 107% | [4] 86.3% | [5] 29.6% | [6] 56.3% | [7] 79% | [8] 92.5% | [9] 87.2% | [10] 82.6% | [11] 87.9% | [12] 72.4% | [14] 94.3% | [20] 82% | [15] 56.7% | [16] 67.8% | [17] 65.6% | [18] 74% | [19] 90.8%

CC(C)CNCC(=O)Nc1ccc(Cc2ccc(NC(=O)CNCC(C)C)cc2)cc1
inactive: [1] 58.3% | [5] 46.7% | [6] 59.7% | [7] 78.5% | [8] 77.8% | [9] 62.6% | [10] 38.6% | [11] 50.2% | [12] 15.8% | [13] 65.7% | [20] 50.5% | [15] 25.8% | [16] 40.3% | [17] 64.6% | [18] 60.4% | [19] 80.4%
active: [2] -27.7% | [3] -23% | [4] -0.499%

CCn1cc(C(=O)O)c(=O)c2cc(F)c(N3CCN(CC(=O)Nc4ccc(C(C)=O)cc4)CC3)cc21
inactive: [1] 111% | [2] 94.6% | [3] 105% | [4] 100% | [5] 102% | [6] 102% | [7] 103% | [8] 98% | [9] 93.1% | [10] 102% | [11] 104% | [12] 100% | [14] 99% | [20] 99.6% | [15] 96.4% | [16] 100% | [17] 95.9% | [18] 96.1% | [19] 105%

O=C(CSc1nnc(-c2ccc(Cl)cc2)o1)Nc1ccc(C(=O)/C=C/c2ccccc2)cc1
inactive: [1] 101% | [2] 99.3% | [3] 106% | [4] 99.1% | [5] 112% | [6] 103% | [7] 105% | [8] 106% | [9] 101% | [10] 96% | [11] 96.7% | [12] 98% | [14] 86.9% | [20] 99.3% | [15] 99.4% | [16] 98% | [17] 85.6% | [18] 85.3% | [19] 105%

O=S(=O)(CCN1CCOCC1)Nc1cncc(-c2ccc3ncnc(Nc4ccc(F)c(Cl)c4)c3c2)c1
inactive: [1] 65.3% | [2] 96.5% | [3] 57.7% | [4] 67.9% | [5] 84.6% | [6] 63.5% | [7] 82.1% | [8] 75.1% | [9] 87.6% | [10] 73.3% | [11] 84.6% | [12] 73.6% | [13] 56.3% | [20] 68.9% | [15] 53.2% | [16] 95.4% | [17] 77.5% | [18] 56.6% | [19] 81.7%

COc1ccc(/C=C2/C(=O)Nc3cc(Cl)c(-c4csc(N)n4)cc32)cc1
inactive: [1] 67.5% | [2] 13.6% | [3] 75.1% | [4] 27.3% | [5] 59.7% | [6] 58.7% | [7] 52.4% | [8] 37.8% | [9] 82.7% | [10] 29.9% | [11] 39.9% | [12] 27.9% | [14] 45.5% | [20] 46.3% | [15] 50.3% | [16] 19.1% | [17] 37.6% | [18] 48.6% | [19] 70.1%
